The campaign covered roughly 320,000 compounds. About 22,000 (6.9%) were called active. Where a call stands in place of a potency, no number is given. Another 27% or so got no clear call; they are omitted. This is one part of a sample in which actives are shown more often than they occur. Values without a mark were called inactive. The call rests on the fitted dose curve; in most records, active means well fitted inhibition curve with a large enough effect; inconclusive means small, poorly fitted or top-dose-only effect, or another doubt; inactive means no such curve, though single readings can be large or run the other way.
Potency means the concentration at half of the fitted maximal effect.

The assay in a line: Primary qHTS for delayed death inhibitors of the malarial parasite plastid, 96 hour incubation. The settings on record: P. falciparum luciferase reporter growth; series mostly up to 28.7 µM. The essentials:
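Parasite growth measured via integrated firefly luciferase reporter in P. falciparum. Infected erythrocytes at 2% hematocrit, 0.05% parasitemia final were treated 96 hours at 37 C under 5% CO2, and luminescence was read.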
In general terms: In qHTS, concentration-response curves come from the screen itself.
`CC(Sc1ncnc2c1cnn2-c1ccccc1)C(=O)Nc1ccc(N2CCOCC2)cc1` (configuration not stated): the Potency result is “inactive”. Turning to `COc1ccc(OC)c(C(=O)NC(CC(N)=O)c2ccc(N3CCC(N4CCCCC4)CC3)c([N+](=O)[O-])c2)c1` (configuration not stated), the Potency entry is “inactive”. For `O=C1CCCCC(=O)c2ccccc2N1`, the Potency result is “inactive”. In the case of `c1ccc2c(c1)CCc1snnc1-2`, the Potency result is “inactive”. The same measure, in the same setting: the value for `O=C(CN(C(=O)c1nsc(Cl)c1Cl)c1cccc(F)c1)NC1CCCC1` was “inactive”; that for `O=C(C1=C[C@H](c2coc3ccccc3c2=O)C[C@H](OCc2ccc(CO)cc2)O1)N1CCN(Cc2ccccc2)CC1` was 5.86 µM (active). As for `CC(=O)Nc1ccc(S(=O)(=O)N2CCN(S(=O)(=O)c3cccs3)CC2)cc1`, the Potency result is “inactive”. Take `CCOC(=O)C(C)Sc1nc2ccccc2c(=O)n1CC1CCCCC1` (configuration not stated): the Potency is 11.7 µM (active).

Take `CCOC(=O)CCc1c(C)c2ccc(OCc3nn[nH]n3)c(C)c2oc1=O`: the Potency result is “inactive”. As to `COc1ccc(-n2c(C)cc(C(=O)COC(=O)c3cc(OC)c(OC)cc3NC(=O)c3cccs3)c2C)cc1`, the Potency was 2.62 µM (active). The same measure, in the same setting: the value for `COc1ccc(Cl)cc1C(=O)NCc1cn(C)nc1C` was “inactive”; that for `COc1ccc(N=C(C)c2sc3ccccc3c2O)cc1` was “inactive”. For `N#CCC(=O)Nc1ccc(C(=O)OCC(=O)Nc2sc3c(c2C#N)CCCC3)cc1`, the Potency result was “inactive”. Still for that read-out and setting: the value for `CC(=O)n1cc([C@@H]2C=C(C(=O)N3CCN(Cc4ccc5c(c4)OCO5)CC3)O[C@H](OCc3ccc(CO)cc3)C2)c2ccccc21` was 1.65 µM (active).

`O=C(c1cc(-c2ccc(O)cc2)on1)N1CCOCC1`: the Potency entry was “inactive”. For the compound `Cn1c(SCC(=O)Nc2ccc(Cl)cc2)nc(O)cc1=O`, the Potency result was “inactive”.

As for `O=C(CSc1cccc[n+]1[O-])NCCCc1ccccc1`, the Potency entry is “inactive”. On the same count and under the same terms, the value for `COc1ccc(F)cc1C(=O)COC(=O)c1n[nH]c(=O)c2ccccc12` was “inactive”; that for `CCC(C)NC(=O)C1c2ccccc2C(=O)N1Cc1ccccc1` (configuration not stated) was “inactive”.

For the compound `COc1ccc2[nH]c3c(=O)n(Cc4ccco4)cnc3c2c1`, the activity change, negative = inhibition is 6.11% [at 5.75 µM]. Turning to `Cc1c(CCC(=O)O)c(=O)oc2c(C)c(OCc3ccccc3Cl)ccc12`, the Potency result is “inactive”. On the same count and under the same terms, the value for `COc1cccc(C2CC(c3cccs3)=NN2C(=O)CSC2=NCCS2)c1OC` (configuration not stated) was 6.57 µM (active). In the case of `Cc1ccc(C(CC(=O)O)NC(=O)c2ccc(S(=O)(=O)N3CCCC3)cc2)cc1` (configuration not stated), the Potency result is “inactive”. Still for that read-out and setting: the value for `O=C(CSc1ccc(-c2ccc(F)cc2)nn1)Nc1ccc2c(c1)OCCO2` was “inactive”. Consider `O=C(CSc1ccc(-c2ccccc2)nn1)NCC1CCCO1` (configuration not stated), for which the Potency result was “inactive”. On the same count and under the same terms, the value for `CCN(CC(=O)Nc1c(F)cccc1F)C(=O)c1ccc(-c2ccccc2)cc1` was “inactive”; that for `NS(=O)(=O)c1ccccc1NC(=O)c1c(O)c2ccccc2[nH]c1=O` was “inactive”.

The record behind these values is PubChem BioAssay AID504834 (National Center for Advancing Translational Sciences (NCATS), 2011).
